This note sets out measurements from PubChem BioAssay AID1645882 (National Center for Advancing Translational Sciences (NCATS), 2021).

The whole screen tested about 16,000 compounds, of which about 120 (0.75%) were called active. A call without a number means that no potency is given here. About 4% were inconclusive and are not listed. The call rests on the fitted dose curve; in most records, active means well fitted inhibition curve with a large enough effect; inconclusive means small, poorly fitted or top-dose-only effect; inactive means no such curve, though single readings can be large or run the other way. This excerpt belongs to a sample that is enriched for actives. A structure can be active in one record and inactive in another.
Potency means the concentration at half of the fitted maximal effect.

For the assay, the target named is Rap guanine nucleotide exchange factor 3 (Homo sapiens) (UniProt O95398). The experiment in a line: Validation qHTS for antagonist of cAMP-regulated guanine nucleotide exchange factor 3 (EPAC1). Further: nearly all actives have a fitted effect of over 75% in size. To be noted: EPAC1 Rap1B-BODIPY-GDP exchange, fluorescence; series mostly up to 150 µM. An excerpt: Assay Provider (PI): Xiaodong Cheng Ph.D.
Chain of Rap guanine nucleotide exchange factor 3 (Homo sapiens) (O95398 whole entry, looked up): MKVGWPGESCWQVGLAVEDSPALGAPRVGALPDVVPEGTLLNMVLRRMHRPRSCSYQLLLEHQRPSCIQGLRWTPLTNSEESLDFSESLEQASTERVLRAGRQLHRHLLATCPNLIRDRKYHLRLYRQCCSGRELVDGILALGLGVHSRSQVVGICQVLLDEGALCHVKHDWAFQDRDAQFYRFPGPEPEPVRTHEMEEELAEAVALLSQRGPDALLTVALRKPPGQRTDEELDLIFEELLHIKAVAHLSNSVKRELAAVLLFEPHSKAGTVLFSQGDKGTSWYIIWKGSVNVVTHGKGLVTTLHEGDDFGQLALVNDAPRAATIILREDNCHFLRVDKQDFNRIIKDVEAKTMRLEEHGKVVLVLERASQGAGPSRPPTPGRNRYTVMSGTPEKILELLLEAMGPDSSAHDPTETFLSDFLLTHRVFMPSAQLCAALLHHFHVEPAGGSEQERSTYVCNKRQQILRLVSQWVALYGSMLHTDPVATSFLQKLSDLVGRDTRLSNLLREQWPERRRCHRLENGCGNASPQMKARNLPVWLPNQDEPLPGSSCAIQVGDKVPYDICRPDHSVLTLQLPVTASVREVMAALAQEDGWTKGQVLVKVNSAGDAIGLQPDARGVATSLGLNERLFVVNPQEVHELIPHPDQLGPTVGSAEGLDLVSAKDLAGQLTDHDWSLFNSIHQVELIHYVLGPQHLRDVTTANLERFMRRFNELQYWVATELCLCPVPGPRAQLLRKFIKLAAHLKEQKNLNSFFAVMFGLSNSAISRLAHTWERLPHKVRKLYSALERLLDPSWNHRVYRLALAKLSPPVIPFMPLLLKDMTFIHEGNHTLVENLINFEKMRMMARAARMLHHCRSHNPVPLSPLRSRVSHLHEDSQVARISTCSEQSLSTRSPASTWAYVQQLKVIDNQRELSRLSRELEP
The University of Texas Medical Branch, […], TX
In multi-cellular eukaryotic organisms, the effects of cAMP are transduced by two ubiquitously-expressed intracellular cAMP receptors, the classic protein kinase A/cAMP-dependent protein kinase (PKA/cAPK) and the more recently discovered exchange protein directly activated by cAMP/cAMP-regulated guanine nucleotide exchange factor (EPAC/cAMP-GEF). Both PKA and EPAC are ubiquitously expressed in all tissues, and an increase in intracellular cAMP levels will lead to the activation of both PKA and EPAC. Therefore, careful dissections of the individual role and relative contribution of EPAC and PKA within the overall cAMP signaling in various model systems are critical for further elucidating the mechanism of cAMP signaling. To date no EPAC-specific antagonists and agonist, as well as isoform-specific agonists have been reported, and developing EPAC-specific pharmacological probes to determine the physiological functions that EPAC play in the overall cAMP-mediated signaling remains a major challenge within the research field. Furthermore, identified regulators of EPAC may lead to new mechanism-based therapeutic strategies specifically targeting the EPAC / cAMP-signaling components as EPAC has been implicated to play important roles in major human pathological conditions such as diabetes, heart disease, and cancer.
This qHTS will be used to screen the Molecular Libraries Small Molecule Repository (MLSMR) as a concentration-titration series using the NCGC unique quantitative screening (qHTS) platform to find activators for EPAC1. In addition, this assay will also be used as a counterscreen for the EPAC2 qHTS. This fluorescent based assay is developed and validated for EPAC1 that measures exchange using EPAC effector Rap1 complex with BODIPY-GDP, a GDP analog with a tethered fluorophores. Activators are identified by monitoring the change in fluorescence signal as the exchanged free BODIPY-GDP has a reduced fluorescence compared to Rap1-bound BODIPY-GDP. Increase in signal (activation) is the desired outcome for the EPAC1 agonist while no activity in this assay is desired for the EPAC2 agonist counterscreen.
[1] de Rooij, J., Zwartkruis, F. J., Verheijen, M. H., Cool, R. H., Nijman, S. M., Wittinghofer, A., and Bos, J.L. (1998) Nature 396, 474-477.
Briefly, three uL of reagents (100 nM EPAC1, 250 nM RAP1B-BODIPY-GDP, 50 uM GDP) were dispensed into a 1536-well Greiner black solid-bottom medium binding assay plate. Controls and test compounds (23 nL) were transferred to the plate via a Kalypsys pin tool equipped with a 1536-pin array. The plates were centrifuged at 1,000 rpm for 15 seconds followed by 5 minute incubation at room temperature. The assay plates were read at 5 minute intervals for 30 minutes in the ViewLux plate reader using 480nm excitation and 540nm emission filters. The results were normalized to the […] positive control ATA and DMSO.
For the compound `CC(C)C[C@H]1C(=O)N2CCC[C@H]2[C@]2(O)O[C@](NC(=O)[C@@H]3C[C@@H]4c5cccc6[nH]cc(c56)C[C@H]4N(C)C3)(C(C)C)C(=O)N12`, the Potency entry was “inactive”.
For `CC(C)(C)c1cc(O)ccc1O`, the Potency entry was “inactive”.
On to `O=S(=O)(O)C(F)(F)C(F)(F)C(F)(F)C(F)(F)F`, for which the Potency result was “inactive”.
On to `Cn1cccc1-c1cccnc1`, for which the Potency result is “inactive”.
`N#CC(C#N)=Cc1ccc(O)c(O)c1`: the Potency entry is “inactive”.
On to `COP(=S)(OC)Oc1ccc(S(N)(=O)=O)cc1`, for which the Potency entry is “inactive”.
Turning to `CCC(=O)O[C@H]1[C@@H](N2CCCCC2)C[C@H]2[C@@H]3CC[C@H]4C[C@H](OC(C)=O)[C@@H](N5CCCCC5)C[C@]4(C)[C@H]3CC[C@@]21C`, the Potency result is “inactive”.
Turning to `CC(=O)OC1CC(OC(C)=O)[C@]2(C)C(CC(OC(C)=O)[C@]3(C)C2CC[C@@]2(C)C(c4ccoc4)C[C@H]4O[C@]432)C1(C)C` (stereo not given in full), the Potency entry is “inactive”.
`C[C@@]12CCC(O)C[C@H]1CCC1C2CC[C@]2(C)C(=O)CCC12` (stereo not given in full): the Potency result was “inactive”.
Turning to `CCc1cccc(C)c1N(C(=O)CCl)C(C)COC` (stereo not given), the Potency result is “inactive”.
In the case of `C[N+](C)(C)CCOC(=O)C(O)(c1ccccc1)c1ccccc1`, the Potency result was “inactive”.
With `Cl.Cl.Cl.Cl.Cl.Cl.N.N.N.N.NNNNN.NNNNN.O.O.[Ru].[Ru].[Ru]`, the Potency was 89.1 µM (active).
In the case of `CCOC(=O)[C@]12Cc3cc(OC)ccc3[C@H]1N(Cc1ccccc1)C(=O)c1cc(F)c(F)cc12`, the Potency entry is “inactive”.
In the case of `CN[C@H]1C[C@@H](N)[C@H](O)[C@@H](O[C@@H]2O[C@H](CO)[C@H](O)[C@@H]3OC4(O[C@H]23)O[C@H](C(N)CO)[C@H](O)[C@H](O)[C@H]4O)[C@@H]1O` (stereo not given in full), the Potency entry was “inactive”.
In the case of `N#C/C(=C/c1ccc(O)c(O)c1)C(N)=S`, the Potency result was “inactive”.
The same measure, in the same setting: then `O=c1ccc2cc(OC3OC(CO)C(O)C(O)C3O)c(O)cc2o1` (stereo not given), with “inactive”; and `CCOCN(C(=O)CCl)c1c(C)cccc1CC`, with “inactive”.
For `CC(Cc1ccc2c(c1)OCO2)NO` (stereo not given), the Potency entry was “inactive”.
As for `COc1c2c(c(CC=C(C)C)c3oc(=O)c(-c4ccc(O)cc4)c(O)c13)OC(C)(C)C=C2`, the Potency entry was “inactive”.
In the case of `COC(=O)/C(C)=C\CC12OC(C)(C)C3CC(C=C4C(=O)c5c(OC)c6c(c(CC=C(C)C)c5OC431)OC(C)(CCC=C(C)C)C=C6)C2=O` (stereo not given), the Potency result is “inactive”.
For `O=C(N[C@H]1N=C(c2ccccc2F)c2cccc3c2N(CC3)C1=O)c1cc2ccccc2[nH]1`, the Potency result was “inactive”.
`O=C1C(Cl)=C(Cl)C(=O)C(Cl)=C1Cl`: the Potency was 39.8 µM (active).
On the same count and under the same terms, then `CC1Cc2ccccc2CN1` (stereo not given), with “inactive”; and `CN(CCC(N)CC(=O)NC1C=CC(n2ccc(N)nc2=O)OC1C(=O)O)C(=N)N` (stereo not given), with “inactive”; and `COc1cc2c(cc1OC)[C@@H]1C(=O)c3ccc4oc(C(C)C)cc4c3OC1CO2` (stereo not given in full), with “inactive”.
Turning to `CC(C)=CCCC1(C)C=Cc2c(O)c3c(c(CC=C(C)C)c2O1)OC12C(=CC4CC1C(C)(C)OC2(C/C=C(/C)C(=O)O)C4O)C3=O` (stereo not given), the Potency was 63.1 µM (active).
Regarding `COc1cc(CC(C)N)cc(OC)c1OC` (stereo not given), the Potency entry is “inactive”.
`N#C/C(=C\c1ccc(O)c(O)c1)C(N)=S`: the Potency was 89.1 µM (active).
Turning to `Nc1ccccc1C(=O)O`, the Potency entry was “inactive”.
With `O[C@@H]1CCCC[C@@H]1N1CCC(c2ccccc2)CC1`, the Potency entry was “inactive”.
As to `CC(C)CCCC1(C)C=Cc2c(O)c3c(c(CCC(C)C)c2O1)OC12C(CC4CC1C(C)(C)OC2(CCC(C)C(=O)O)C4O)C3=O` (stereo not given), the Potency is 70.8 µM (active).
With `CC(C)C1C(=O)N2CCC[C@H]2[C@]2(O)O[C@](NC(=O)[C@@H]3C=C4c5cccc6[nH]cc(c56)C[C@H]4N(C)C3)(C(C)C)C(=O)N12` (stereo not given in full), the Potency entry was “inactive”.
For `O=C1C(I)=CC(=C(c2cc(I)c(O)c(I)c2)c2ccccc2C(=O)O)C=C1I`, the Potency is 39.8 µM (active).
As to `CC(CC(C#N)(c1ccccc1)c1ccccc1)N(C)C` (stereo not given), the Potency entry was “inactive”.
Take `O=CN1CC2CC(C1)c1cccc(=O)n1C2` (stereo not given): the Potency entry is “inactive”.
Turning to `O=[N+]([O-])c1cc(I)c(O)c(I)c1`, the Potency result was “inactive”.
With `O=S(=O)(O)C(F)(F)C(F)(F)C(F)(F)C(F)(F)C(F)(F)C(F)(F)C(F)(F)C(F)(F)F`, the Potency is 35.5 µM (active).
Turning to `CC(C)=CCCC1(C)C=Cc2c(O)c3c(c(CC=C(C)C)c2O1)OC12C(=CC4CC1C(C)(C)OC2(C/C=C(/C)C(=O)O)C4=O)C3=O` (stereo not given), the Potency is 50.1 µM (active).
In the case of `ClCCN(CCCl)/C(=C\c1ccccc1)c1ccnc2ccccc12`, the Potency entry is “inactive”.
As to `CC[C@]1(O)CC(O[C@@H]2CC(N(C)C)C(O)C(C)O2)c2c(cc3c(c2O)C(=O)c2c(O)cccc2C3=O)C1C(=O)OC` (stereo not given in full), the Potency result is “inactive”.
For `O=[N+]([O-])c1ccc(O)c([N+](=O)[O-])c1`, the Potency result was “inactive”.
As to `O=c1oc2ccccc2c(O)c1C(c1ccccc1O)c1c(O)c2ccccc2oc1=O`, the Potency entry is “inactive”.
As to `O=[N+]([O-])c1ccc(F)c([N+](=O)[O-])c1`, the Potency result was “inactive”.
On to `O=c1oc2ccccc2c(O)c1C(CC(O)c1ccc(-c2ccc(Br)cc2)cc1)c1ccccc1` (stereo not given), for which the Potency is 100 µM (active).
For `Oc1cc2c(cc1O)[C@H]1c3ccccc3CN[C@H]1CC2`, the Potency result is “inactive”.
For the compound `NC(=O)[C@H](Cc1ccccc1)NC(=O)[C@H](Cc1c[nH]c2ccccc12)NC(=O)[C@@H]1CCCN1C(=O)[C@@H](N)Cc1ccc(O)cc1`, the activity change, negative = inhibition is 5.24% [at 15.3 µM] (inactive).
For the compound `CCOC(=O)C1(c2ccccc2)CCCN(C)CC1` (stereo not given), the Potency entry is “inactive”.
Regarding `CNc1ccccc1C(=O)O`, the Potency entry is “inactive”.
With `O=[N+]([O-])c1cc(O)c(O)c([N+](=O)[O-])c1`, the Potency is 79.4 µM (active) and inactive.
As for `CCC(C)C(=O)c1c(O)c(C)c2oc3c(C)c(O)c(C(=O)C(C)CC)c(O)c3c2c1O` (stereo not given), the Potency entry was “inactive”.
For the compound `CN(C)CCc1c[nH]c2cccc(O)c12`, the Potency entry was “inactive”.
Turning to `CN(C)C1C(=O)C(C(N)=O)=C(O)[C@@]2(O)C(=O)C3=C(O)c4c(O)cccc4[C@](C)(O)C3C(O)C12` (stereo not given in full), the Potency entry was “inactive”.
On to `N#CN`, for which the Potency result was “inactive”.
Consider `CC(=O)O.CC(=O)O.[Cd]`, for which the Potency entry was “inactive”.
Regarding `CC(=O)Oc1c2c(c(CC=C(C)C)c3c1C(=O)C1=CC4CC5C(C)(C)OC(C/C=C(\C)C(=O)O)(C4=O)[C@]15O3)OC(C)(CCC=C(C)C)C=C2` (stereo not given in full), the Potency is 44.7 µM (active).
On to `O=C1OC(c2ccc(O)c(S(=O)(=O)O)c2)(c2ccc(O)c(S(=O)(=O)O)c2)c2c(Br)c(Br)c(Br)c(Br)c21`, for which the Potency was 14.1 µM (active).
Turning to `O=c1oc2ccccc2c(O)c1Cc1c(O)c2ccccc2oc1=O`, the Potency result is “inactive”.
Take `O=C(Oc1ccccc1)N1CCC2(CC1)CCN(C(c1ccccc1)c1ccccc1)CC2`: the Potency result was “inactive”.
Turning to `O=S(=O)(O)c1cc(O)ccc1O`, the Potency entry was “inactive”.
As to `O=C1CC[C@@]2(O)C3Cc4ccc(O)c5c4C2(CCN3CC2CC2)[C@H]1O5` (stereo not given in full), the Potency entry was “inactive”.
